Among the data in PubChem BioAssay (EPA / NIEHS) are outcome and AC50 values, retold here.

Read-out in one assay: CD69, CD69 (gene 969)
The assay can be described thus: BSK_LPS_CD69: BioMAP Diversity Plus: LPS Assay for CD69 Biomarker Activity (AID 2284303). As to conditions: primary human HUVEC with PBMC. Summed up:
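CD69 surface levels were read by ELISA after 24 h chemical treatment of an LPS-stimulated HUVEC plus PBMC co-culture; positive-direction fit against DMSO vehicle.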

The next assay addresses AR (gene 367) (UniProt P10275). The assay can be described thus: ACEA_AR_agonist_80hr: ACEA Biosciences xCELLigence Real-Time Cell Analysis on Androgen Receptor Agonism for Proliferation (AID 2283783; active = hit-call score of the fitted dose curve at least 0.9, where 1 is the maximum;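 also: hits increase impedance growth signal above DMSO baseline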). A digest of the protocol: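 Impedance (RT-CES) growth signal at 80 h post-dose; 22Rv1 cells, 8-pt 1:4 series, top 100 uM final, DMSO ≤0.5%; duplicate plates; gain-of-signal fit relative to DMSO baseline.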

In assay [1] the target is human Neurokinin, NK2 Receptor, TACR2 (gene 6865) (UniProt P21452). The assay can be described thus: NVS_GPCR_hNK2: NovaScreen (NVS) G Protein-Coupled Receptor Assay for human Neurokinin, NK2 Receptor (AID 2283278; active = hit-call score of the fitted dose curve at least 0.9, where 1 is the maximum;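 also: actives reduce bound radioligand signal relative to DMSO baseline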). A digest of the protocol: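 CHO-derived membrane protein, radioligand displacement, filter scintillation read at 4 h post-dose. Single-point 25 uM in duplicate, then concentration series for actives; DMSO as negative control.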

The target in assay [2] is human Opioid Receptor Mu (Opiate Mu), OPRM1 (gene 4988) (UniProt P35372). Put plainly: NVS_GPCR_hOpiate_mu: NovaScreen (NVS) G Protein-Coupled Receptor Assay for human Opioid Receptor Mu (Opiate Mu) (AID 2283290; active = hit-call score of the fitted dose curve at least 0.9, where 1 is the maximum;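 also: hits lower bound tracer signal versus DMSO meaning displacement of the ligand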). A digest of the protocol:
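Cell-free radioligand binding to membranes from CHO cells expressing the receptor; bound tracer measured by filter-based scintillation counting 2.5 hours after dosing. Loss of signal versus DMSO baseline reflects displacement; primary screen at 25 uM in duplicate, actives followed up in concentration series.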

The target of assay [3] is Serine/threonine-protein phosphatase PP1-alpha catalytic subunit (Homo sapiens) (UniProt P62136). Put plainly: NVS_ENZ_hPPP1CA: NovaScreen (NVS) Enzymatic Assay for human Protein Phosphatase 1 Aatalytic subunit Alpha (PPP1CA) (AID 2283200; active = hit-call score of the fitted dose curve at least 0.9, where 1 is the maximum). A digest of the protocol:
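Chemicals were first screened in duplicate at 25 uM, and those passing threshold (e.g. 30% inhibition) were run as concentration series to 50 uM. Cell-free recombinant protein, 1.33 h read, fluorescent substrate/product mobility-shift detection, normalised to DMSO.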

Assay [4] concerns the target human Protein Tyrosine Phosphatase Non-receptor Type 4 (PTPN4), PTPN4 (gene 5775) (UniProt P29074). Put plainly: NVS_ENZ_hPTPN4: NovaScreen (NVS) Enzymatic Assay for human Protein Tyrosine Phosphatase Non-receptor Type 4 (PTPN4) (AID 2283208; active = hit-call score of the fitted dose curve at least 0.9, where 1 is the maximum). Summed up: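 Screened in duplicate at 25 uM, with hits then titrated to a top concentration of 50 uM. Recombinant Sf9-derived PTPN4 turnover was read by fluorescence with electrophoretic separation, 1.33 h after compound addition. DMSO served as baseline.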

Assay [5] deals with human Tyrosine Protein Kinase Receptor Tie-2 (Tie2), TEK (gene 7010) (UniProt Q02763). Put plainly: NVS_ENZ_hTie2: NovaScreen (NVS) Enzymatic Assay for human Tyrosine Protein Kinase Receptor Tie-2 (Tie2) (AID 2283225; active = hit-call score of the fitted dose curve at least 0.9, where 1 is the maximum). A digest of the protocol: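 Substrate and product were separated by mobility shift and detected by fluorescence after a 1-hour reaction with recombinant Tie2. Chemicals passing a 25 uM single-point screen were titrated to a maximum of 50 uM. Results were normalized to DMSO baseline.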

Read-out in assay [6]: Tumor necrosis factor receptor superfamily member 6 (Homo sapiens) (UniProt P25445)
The assay can be described thus: LTEA_HepaRG_FAS: Life Technologies and Expression Analysis (LTEA) Assay for Fas cell surface death receptor (FAS) using HepaRG (AID 2283447). Particulars: mRNA level, 48 h; actives raise or lower the signal. A digest of the protocol: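 Differentiated HepaRG cells in serum-free induction medium were exposed 48 h to 8 half-log concentrations up to 100 uM in 0.5% DMSO, in duplicate. FAS mRNA was measured by qRT-PCR normalised to ACTB, GAPDH and POLR2A; bidirectional fit versus DMSO.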

Read-out in assay [7]: Fatty acid synthase (Homo sapiens) (UniProt P49327)
Put plainly: LTEA_HepaRG_FASN: Life Technologies and Expression Analysis (LTEA) Assay for Fatty Acid Synthase (FASN) using HepaRG (AID 2283448). Particulars: mRNA level, 48 h; actives raise or lower the signal. A digest of the protocol:
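FASN transcript measured by TaqMan qRT-PCR, normalised to three housekeeping genes, after 48 h chemical exposure of HepaRG cells. Eight-point half-log series from 100 uM in 0.5% DMSO, duplicates; gain or loss fitted against vehicle.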

Read-out in assay [8]: Cyclin D2 (CCND2), CCND2 (gene 894)
Put plainly: LTEA_HepaRG_CCND2: Life Technologies and Expression Analysis (LTEA) Assay for Cyclin D2 (CCND2) using HepaRG (AID 2283449).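 Also: CCND2 transcript measured by TaqMan qRT-PCR and normalised to three housekeeping genes.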 As to conditions: mRNA level, 48 h; actives raise or lower the signal. Summed up:
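HepaRG, 48 h dosing, 8-pt half-log curve from 100 uM, 0.5% DMSO; duplicate wells. Readout: CCND2 transcript by microfluidic qRT-PCR, housekeeping-normalised; bidirectional fit vs DMSO baseline.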

Read-out in assay [9]: Cyclin Dependent Kinase Inhibitor 1A (CDKN1A), CDKN1A (gene 1026)
The assay can be described thus: LTEA_HepaRG_CDKN1A: Life Technologies and Expression Analysis (LTEA) Assay for Cyclin Dependent Kinase Inhibitor 1A (CDKN1A) using HepaRG (AID 2283450). As to conditions: mRNA level, 48 h; actives raise or lower the signal. Summed up:
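Cryopreserved HepaRG cells were plated and cultured 48 h, then switched to serum-free induction medium. Chemicals (eight half-log concentrations, top 100 uM, 0.5% DMSO) were applied for 48 h. Lysates underwent qRT-PCR for CDKN1A with housekeeping normalization.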

Read-out in assay [10]: Cyclin D1 (CCND1), CCND1 (gene 595)
Put plainly: LTEA_HepaRG_CCND1: Life Technologies and Expression Analysis (LTEA) Assay for Cyclin D1 (CCND1) using HepaRG (AID 2283451). Particulars: mRNA level, 48 h; actives raise or lower the signal. Summed up:
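Human liver HepaRG line; 48 h dosing, 8 conc. ≤100 uM, 0.5% DMSO; TaqMan qRT-PCR mRNA, 3 housekeeping genes; bidirectional curve fit vs DMSO.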

Read-out in assay [11]: catalase (CAT), CAT (gene 847)
Put plainly: LTEA_HepaRG_CAT: Life Technologies and Expression Analysis (LTEA) Assay for catalase (CAT) using HepaRG (AID 2283452). As to conditions: mRNA level, 48 h; actives raise or lower the signal. A digest of the protocol: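 HepaRG cells in serum-free induction medium, 0.5% DMSO vehicle, exposed 48 h in duplicate over 8 half-log concentrations from 100 uM. CAT mRNA measured by qRT-PCR, normalized to ACTB, GAPDH, POLR2A; bidirectional fit versus DMSO.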

Read-out in assay [12]: flavin-containing dimethylaniline monooxygenases 3 (FMO3), FMO3 (gene 2328)
The assay can be described thus: LTEA_HepaRG_FMO3: Life Technologies and Expression Analysis (LTEA) Assay for flavin-containing dimethylaniline monooxygenases 3 (FMO3) using HepaRG (AID 2283453). Particulars: mRNA level, 48 h; actives raise or lower the signal. Summed up:
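FMO3 transcript quantified by TaqMan qRT-PCR against three housekeeping genes after 48 h chemical exposure of HepaRG cells. Eight-point half-log series, top 100 uM, 0.5% DMSO vehicle; phenobarbital 1mM induction control; up- or down-regulation fitted.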

Read-out in assay [13]: Cytochrome P450 (CYP1A1), CYP1A1 (gene 1543)
The assay can be described thus: LTEA_HepaRG_CYP1A1: Life Technologies and Expression Analysis (LTEA) Assay for Cytochrome P450 (CYP1A1) using HepaRG (AID 2283454). Particulars: mRNA level, 48 h; actives raise or lower the signal. Summed up:
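Induction of CYP1A1 mRNA in a human hepatic cell line was measured 48 h after dosing, with 1 mM phenobarbital as induction positive control and 0.5% DMSO vehicle as baseline for bidirectional curve fitting.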

Read-out in assay [14]: CFLAR gene, CFLAR (gene 8837)
The assay can be described thus: LTEA_HepaRG_CFLAR: Life Technologies and Expression Analysis (LTEA) Assay for CFLAR gene using HepaRG (AID 2283455). As to conditions: mRNA level, 48 h; actives raise or lower the signal. A digest of the protocol:
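qRT-PCR read-out (Fluidigm/TaqMan) of CFLAR mRNA, normalized to three housekeeping genes, in differentiated human HepaRG cells after 48 h chemical exposure; 8-point half-log series from 100 uM in 0.5% DMSO; bidirectional curve fitting versus DMSO.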

Read-out in assay [15]: Forkhead box O1 (FOXO1), FOXO1 (gene 2308)
The assay can be described thus: LTEA_HepaRG_FOXO1: Life Technologies and Expression Analysis (LTEA) Assay for Forkhead box O1 (FOXO1) using HepaRG (AID 2283456). As to conditions: mRNA level, 48 h; actives raise or lower the signal. A digest of the protocol:
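HepaRG, 48 h exposure, 8-pt half-log series from 100 uM in 0.5% DMSO, duplicates; Fluidigm qRT-PCR mRNA, housekeeping-normalised; bidirectional fit vs DMSO baseline.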

Read-out in assay [16]: growth arrest and DNA damage 45 (GADD45A), GADD45A (gene 1647)
Put plainly: LTEA_HepaRG_GADD45A: Life Technologies and Expression Analysis (LTEA) Assay for growth arrest and DNA damage 45 (GADD45A) using HepaRG (AID 2283458). As to conditions: mRNA level, 48 h; actives raise or lower the signal. A digest of the protocol: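 GADD45A expression was measured by TaqMan qRT-PCR against three housekeeping genes (ACTB, GAPDH, POLR2A) after 48 h treatment of HepaRG cells. Eight-point half-log series up to 100 uM in 0.5% DMSO, run in duplicate.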

Read-out in assay [17]: Forkhead box O3 (FOXO3), FOXO3 (gene 2309)
Put plainly: LTEA_HepaRG_FOXO3: Life Technologies and Expression Analysis (LTEA) Assay for Forkhead box O3 (FOXO3) using HepaRG (AID 2283459). As to conditions: mRNA level, 48 h; actives raise or lower the signal. A digest of the protocol:
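qRT-PCR readout of FOXO3 transcript, normalized to three housekeeping genes (ACTB, GAPDH, POLR2A); gain or loss fitted against 0.5% DMSO vehicle. HepaRG cells, 48 h chemical exposure, 8-point half-log series, top 100 uM.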

Read-out in assay [18]: ABC Transporter (ABCB1), ABCB1 (gene 5243)
The assay can be described thus: LTEA_HepaRG_ABCB1: Life Technologies and Expression Analysis (LTEA) Assay for ABC Transporter (ABCB1) using HepaRG (AID 2283460). Particulars: mRNA level, 48 h; actives raise or lower the signal. Summed up:
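HepaRG, 48 h exposure, 8-pt half-log series from 100 uM, 0.5% DMSO vehicle, duplicates. Readout: ABCB1 transcript by Fluidigm TaqMan qRT-PCR, housekeeping-normalized; bidirectional curve fit vs DMSO baseline.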

Inconclusive results are not listed. Active and inactive are the calls of the source. The calls were made as follows, unless noted: active = hit-call score of the fitted dose curve at least 0.9, where 1 is the maximum; inactive = score below 0.9.

Serine/threonine-protein phosphatase PP1-alpha catalytic subunit (Homo sapiens), sequence (P62136 whole entry, looked up): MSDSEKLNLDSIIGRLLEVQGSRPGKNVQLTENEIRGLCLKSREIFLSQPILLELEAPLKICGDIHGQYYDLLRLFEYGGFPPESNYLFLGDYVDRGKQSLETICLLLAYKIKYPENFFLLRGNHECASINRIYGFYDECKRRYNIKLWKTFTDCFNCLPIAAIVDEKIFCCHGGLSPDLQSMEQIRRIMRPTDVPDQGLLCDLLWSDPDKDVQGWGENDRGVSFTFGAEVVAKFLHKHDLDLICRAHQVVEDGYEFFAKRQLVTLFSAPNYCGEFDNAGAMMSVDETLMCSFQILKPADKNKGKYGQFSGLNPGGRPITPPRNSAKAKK
human Neurokinin, NK2 Receptor, TACR2 (gene 6865), sequence (P21452 whole entry, looked up): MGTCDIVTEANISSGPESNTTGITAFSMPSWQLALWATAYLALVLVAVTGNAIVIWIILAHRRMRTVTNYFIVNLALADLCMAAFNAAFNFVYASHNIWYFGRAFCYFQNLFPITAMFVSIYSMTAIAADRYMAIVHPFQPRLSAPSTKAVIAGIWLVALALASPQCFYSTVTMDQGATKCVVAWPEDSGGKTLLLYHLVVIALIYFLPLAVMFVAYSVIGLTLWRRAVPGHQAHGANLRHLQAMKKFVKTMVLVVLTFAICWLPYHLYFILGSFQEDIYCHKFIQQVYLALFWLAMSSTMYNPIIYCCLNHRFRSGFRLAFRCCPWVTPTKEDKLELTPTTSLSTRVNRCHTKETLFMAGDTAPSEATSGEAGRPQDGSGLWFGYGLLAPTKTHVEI
human Tyrosine Protein Kinase Receptor Tie-2 (Tie2), TEK (gene 7010), sequence (Q02763 whole entry, looked up): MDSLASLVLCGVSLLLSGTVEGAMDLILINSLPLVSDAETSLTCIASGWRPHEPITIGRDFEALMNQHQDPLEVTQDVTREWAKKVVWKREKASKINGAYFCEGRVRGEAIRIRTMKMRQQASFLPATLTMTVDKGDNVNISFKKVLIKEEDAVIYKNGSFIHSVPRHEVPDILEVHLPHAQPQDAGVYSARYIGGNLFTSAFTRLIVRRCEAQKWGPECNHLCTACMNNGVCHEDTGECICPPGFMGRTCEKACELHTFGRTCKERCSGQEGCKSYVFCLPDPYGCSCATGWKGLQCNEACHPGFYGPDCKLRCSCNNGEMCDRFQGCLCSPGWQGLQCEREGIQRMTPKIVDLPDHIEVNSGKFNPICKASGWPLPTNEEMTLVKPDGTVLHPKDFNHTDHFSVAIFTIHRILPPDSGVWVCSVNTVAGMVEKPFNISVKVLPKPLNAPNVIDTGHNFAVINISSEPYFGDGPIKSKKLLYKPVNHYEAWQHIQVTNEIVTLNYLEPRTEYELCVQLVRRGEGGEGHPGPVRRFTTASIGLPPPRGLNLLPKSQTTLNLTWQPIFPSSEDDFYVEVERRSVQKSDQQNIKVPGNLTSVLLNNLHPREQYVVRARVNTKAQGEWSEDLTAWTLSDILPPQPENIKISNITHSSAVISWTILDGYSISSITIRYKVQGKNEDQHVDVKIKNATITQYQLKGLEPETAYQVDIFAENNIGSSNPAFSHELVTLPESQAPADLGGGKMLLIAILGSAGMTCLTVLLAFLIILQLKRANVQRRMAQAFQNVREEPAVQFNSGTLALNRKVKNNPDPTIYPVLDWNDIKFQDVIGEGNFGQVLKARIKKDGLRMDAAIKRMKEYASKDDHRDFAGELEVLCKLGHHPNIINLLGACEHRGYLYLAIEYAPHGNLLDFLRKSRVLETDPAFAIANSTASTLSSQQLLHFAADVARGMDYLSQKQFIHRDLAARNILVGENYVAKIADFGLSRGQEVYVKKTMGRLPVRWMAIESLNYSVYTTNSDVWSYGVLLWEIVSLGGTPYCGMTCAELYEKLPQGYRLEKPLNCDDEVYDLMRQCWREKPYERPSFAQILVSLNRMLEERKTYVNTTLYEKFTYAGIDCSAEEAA
AR (gene 367), sequence (P10275 whole entry, looked up): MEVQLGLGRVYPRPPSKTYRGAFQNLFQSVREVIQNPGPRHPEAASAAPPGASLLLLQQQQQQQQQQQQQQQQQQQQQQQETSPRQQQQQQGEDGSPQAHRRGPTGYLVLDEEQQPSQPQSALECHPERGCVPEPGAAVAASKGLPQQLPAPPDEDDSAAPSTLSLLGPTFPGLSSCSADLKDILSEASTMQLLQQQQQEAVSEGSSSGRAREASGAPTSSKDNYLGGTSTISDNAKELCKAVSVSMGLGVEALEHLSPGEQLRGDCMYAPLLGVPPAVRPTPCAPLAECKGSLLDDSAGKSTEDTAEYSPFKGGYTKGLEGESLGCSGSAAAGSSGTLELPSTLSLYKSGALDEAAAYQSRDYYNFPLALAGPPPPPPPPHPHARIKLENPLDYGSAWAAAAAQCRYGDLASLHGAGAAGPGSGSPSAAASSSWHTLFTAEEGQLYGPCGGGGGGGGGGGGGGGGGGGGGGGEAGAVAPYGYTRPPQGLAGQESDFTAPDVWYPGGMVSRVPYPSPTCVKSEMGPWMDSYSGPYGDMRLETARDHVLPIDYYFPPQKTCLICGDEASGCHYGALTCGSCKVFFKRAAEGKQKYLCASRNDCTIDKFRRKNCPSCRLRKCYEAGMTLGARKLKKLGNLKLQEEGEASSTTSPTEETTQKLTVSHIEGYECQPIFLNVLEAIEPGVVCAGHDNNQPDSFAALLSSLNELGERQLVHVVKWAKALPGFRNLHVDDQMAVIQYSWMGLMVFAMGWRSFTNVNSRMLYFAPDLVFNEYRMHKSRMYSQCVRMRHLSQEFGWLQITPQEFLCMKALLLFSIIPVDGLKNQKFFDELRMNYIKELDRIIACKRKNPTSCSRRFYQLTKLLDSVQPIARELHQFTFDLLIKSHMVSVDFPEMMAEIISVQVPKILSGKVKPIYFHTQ
human Protein Tyrosine Phosphatase Non-receptor Type 4 (PTPN4), PTPN4 (gene 5775), sequence (P29074 whole entry, looked up): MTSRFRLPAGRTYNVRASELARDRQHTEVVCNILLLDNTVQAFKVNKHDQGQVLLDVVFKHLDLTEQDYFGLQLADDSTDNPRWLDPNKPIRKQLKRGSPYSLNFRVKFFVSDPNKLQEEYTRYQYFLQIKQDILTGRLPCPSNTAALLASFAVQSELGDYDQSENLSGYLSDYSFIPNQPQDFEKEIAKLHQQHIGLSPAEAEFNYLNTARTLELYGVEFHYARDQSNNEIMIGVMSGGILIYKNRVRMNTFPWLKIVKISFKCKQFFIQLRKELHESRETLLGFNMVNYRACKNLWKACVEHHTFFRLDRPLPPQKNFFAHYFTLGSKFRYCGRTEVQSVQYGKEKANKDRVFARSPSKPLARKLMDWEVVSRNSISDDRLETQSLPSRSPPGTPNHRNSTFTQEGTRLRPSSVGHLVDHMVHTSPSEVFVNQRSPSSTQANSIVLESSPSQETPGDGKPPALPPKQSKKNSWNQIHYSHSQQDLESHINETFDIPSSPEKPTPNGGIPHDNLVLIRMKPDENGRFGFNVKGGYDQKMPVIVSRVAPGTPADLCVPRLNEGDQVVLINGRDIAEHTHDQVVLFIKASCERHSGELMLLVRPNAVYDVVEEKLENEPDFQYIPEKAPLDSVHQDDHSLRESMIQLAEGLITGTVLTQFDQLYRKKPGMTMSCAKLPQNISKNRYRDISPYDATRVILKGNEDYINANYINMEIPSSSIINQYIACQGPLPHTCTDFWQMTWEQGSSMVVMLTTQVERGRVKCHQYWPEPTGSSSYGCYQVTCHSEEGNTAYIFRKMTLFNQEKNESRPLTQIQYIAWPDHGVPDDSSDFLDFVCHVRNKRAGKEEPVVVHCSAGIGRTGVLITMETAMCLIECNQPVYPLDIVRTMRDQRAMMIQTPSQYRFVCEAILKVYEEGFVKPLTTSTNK
human Opioid Receptor Mu (Opiate Mu), OPRM1 (gene 4988), sequence (P35372 whole entry, looked up): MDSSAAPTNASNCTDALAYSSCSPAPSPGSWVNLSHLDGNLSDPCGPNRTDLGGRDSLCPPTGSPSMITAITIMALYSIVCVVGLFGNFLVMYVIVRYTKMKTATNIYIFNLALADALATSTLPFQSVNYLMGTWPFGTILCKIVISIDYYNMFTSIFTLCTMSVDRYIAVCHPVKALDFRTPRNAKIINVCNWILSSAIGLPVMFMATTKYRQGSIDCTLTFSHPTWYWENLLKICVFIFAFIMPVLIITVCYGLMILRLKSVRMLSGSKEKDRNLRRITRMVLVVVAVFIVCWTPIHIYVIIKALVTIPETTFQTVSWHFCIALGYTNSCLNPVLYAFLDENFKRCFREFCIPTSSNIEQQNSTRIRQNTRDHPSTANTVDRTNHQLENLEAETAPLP

Regarding `O=[N+]([O-])O`, the outcome with CD69, CD69 (gene 969) was inactive.

As to `c1ccc2c(c1)CCCC2`, the outcome with AR (gene 367) was inactive.

With `O=C1C(Cl)=C(Cl)C(=O)C(Cl)=C1Cl`, the AC50 – broadly, the concentration giving half of the maximal activity seen – in [1] was 1.07 µM (active); in [2], 4.48 µM (active).

Turning to `O=C(CCl)c1ccccc1`, the molecule was classed as inactive in [3], in assay [4], in [5], in [6], in [7] and in assay [8]. Moreover, the result in assay [9], in [10], in [11], in [12], in assay [13] and in [14] was inactive. In addition, the molecule was called inactive in assay [15], in [16], in assay [17] and in assay [18].
